Source: ChEMBL document CHEMBL4513216, “Probing the Open Global Health Chemical Diversity Library for Multistage-Active Starting Points for Next-Generation Antimalarials” (ACS Infect Dis, 2020)
Out of some 68,000 compounds screened, about 2,700 (4%) showed an effect of 50% or more. This excerpt belongs to a sample that is enriched for strong results.

These compounds were tested on Plasmodium berghei (assay: Screen against P. berghei liver stage (PbLuc), transformed with Luciferase, at 2uM). Settings: tested at 2 uM.
Type: functional, HepG2

Row | SMILES | INHIBITION
1 | CC[C@@H]1N(CC2CC2)CCC[C@]12CCC(=O)N2 | 10.49%
2 | CS(=O)(=O)CCNCc1ccc(OCc2ccncc2)cc1 | -117.21%
3 | Cc1nc(CN2CCC3(C2)CN(C(=O)c2conc2C)C3)cs1 | 3.95%
4 | COCCN1CC[C@@H]2OC(COCC(=O)N3CCCC3)CC[C@@H]21 (some centres not stated) | 51.05%
5 | CC(C)(C)CC(=O)N1CC[C@@H]2[C@H](CC1)N(S(C)(=O)=O)CCS2(=O)=O | -16.93%
6 | CC1COCCN1C(=O)c1cnccn1 (configuration not stated) | -108.55%
7 | CCC1CN(C(=O)c2cccc(O)c2)CCC(=O)N1Cc1ccccc1 (configuration not stated) | -0.23%
8 | CC(=O)N1CCS(=O)(=O)[C@@H]2CCN(S(=O)(=O)CC(C)C)CC[C@@H]21 | -12.76%
9 | CCn1cncc1-c1nc2c([nH]1)CC(C)(C)CNC2=O | 50.61%
10 | CCN(C(C)=O)c1nc(CN2CCN(c3nccs3)CC2)cs1 | 55.36%
11 | COc1cc(CCC(=O)NC(C)C(=O)O)ccc1OCC(F)(F)F (configuration not stated) | -16.42%
12 | Cc1ccc2c(c1)N(C(=O)C1CCCOC1)CCC2 (configuration not stated) | -13.38%
13 | O=C(NC1CC1)c1cn(C2CCN(c3cc(C4CC4)ncn3)CC2)nn1 | -26.81%
14 | Cn1c2c(ccc1=O)CC(NC(=O)Cc1ccsc1)CC2 (configuration not stated) | 76.24%
15 | Cc1cc(C)n(-c2ccc(N3CCC4(CC3)OCC(C)O4)nc2)n1 (configuration not stated) | -11.55%
16 | COC(=O)C(CCSC)NC(=O)Cc1c(C)nn(-c2ccccc2)c1C (configuration not stated) | -60.22%
17 | O=C(Cc1ccccc1F)N1C[C@@H]2COC[C@]2(COc2cccnc2)C1 | -2.44%
18 | CCS(=O)(=O)N1Cc2[nH]nc(COCc3cccnc3)c2C1 | -2.81%
19 | Cc1c(CN2CCCC(C(=O)Nc3ccccc3)C2)cc(C#N)n1C (configuration not stated) | 9.63%
20 | Cc1cc(N2CCCCC2)c(C#N)c(C)n1 | 54.44%
21 | CCc1sc(-c2nnc(CNCCn3cc(C)cn3)o2)cc1C | 53.03%
22 | CCn1nc(C)c(NC(=O)CN2CC[C@@H](F)C2)c1C | -28.65%
23 | CCOc1cccc(CNC(=O)c2cnn(CC)c2C(F)(F)F)c1 | 40.97%
24 | COCCN(Cc1ccoc1)C(=O)CSc1ccc(F)cc1 | 12.7%
25 | Cc1csc(N(C)C(=O)C2CC(=O)N(c3ccccc3Cl)C2)n1 (configuration not stated) | -29.95%
26 | COc1ccnc(N2CCN(C(=O)Cc3csc(C)n3)CC2)n1 | 51.35%

Row | SMILES | INHIBITION
27 | CC(NC(=O)NCCn1ccnc1)c1ccc2c(c1)OCCCO2 (configuration not stated) | -16.99%
28 | COCc1ncc(CN2CCC3(CCNC(=O)CC3)CC2)cn1 | 53.55%
29 | CCc1ccc(NC(=O)N2C[C@H]3CC[C@@]4(N=C(C)N(C)C4=O)[C@H]3C2)cc1 | 17.4%
30 | Cc1nnc(-c2cccc(C#N)c2)n1C1CCCN(C(C)C)C1=O (configuration not stated) | -12.01%
31 | COc1ccc(CNC(C)c2cccc(Br)c2)c(OC)c1OC (configuration not stated) | 0.8%
32 | COCC(=O)N1CCO[C@H]2[C@H](OC)CC[C@@H]21 | 7.86%
33 | Cc1nn(CC(=O)N(C)Cc2nncn2C(C)C)c(=O)c2ccccc12 | -0.47%
34 | COC(=O)CN1CCC(C(=O)c2cc(F)ccc2F)CC1 | 35.23%
35 | CN(CC(=O)N1CCC(Oc2ccccc2)CC1)c1cnccn1 | 33.16%
36 | O=C(c1cc(-c2ccco2)nc2c(Cl)cccc12)N1CC[C@H]2CNC[C@H]21 | 53.98%
37 | O=C(CC1CC1)N1CCC2(COCc3cnc(N4CCOCC4)nc32)C1 (configuration not stated) | 51.72%
38 | O=c1cc(Cn2ccnc2)nc2n1CCCN(Cc1ccco1)C2 | -0.18%
39 | CC(C)Cc1noc(CN(C)C2CCS(=O)(=O)C2)n1 (configuration not stated) | -12.52%
40 | CCN(CCn1cccn1)Cc1nc(-c2cccs2)oc1C | -9.1%
41 | O=C(C1CC1)N1CCC2(CCN2Cc2ccc(F)cc2)C1 (configuration not stated) | 31.52%
42 | COCc1ccccc1NC(=O)c1ccoc1 | -38.36%
43 | Cc1nc(NC(=O)c2c(-n3cnnn3)sc3c2CCC3)sc1C | 10.71%
44 | O=S(=O)(c1ccccc1)N1C[C@@H]2COC[C@]2(CN2CCOCC2)C1 | 29.19%
45 | CC(C)(C)c1nnc(CN2CCOC(Cn3cccn3)C2)o1 (configuration not stated) | 11.18%
46 | COc1cc(N2C[C@@H]3COC[C@]3(COc3cccnc3)C2)ncn1 | -38.72%
47 | CSCc1cccc(NC(=O)N2CCC(N3CC=CC3)C2)c1 (configuration not stated) | -18.09%
48 | CSc1ccc(OC(C)C(=O)Nc2c(C)n[nH]c2C)cc1 (configuration not stated) | 3.5%
49 | Cc1ccc(N2CCCC(N(C)Cc3cc(C)on3)C2)nn1 (configuration not stated) | -1.21%
50 | NS(=O)(=O)Cc1ccc(CNC(=O)NCC2CCOC2)cc1 (configuration not stated) | -27.91%
51 | COCCNC(=O)Cn1c(-c2ccco2)cc2cccnc21 | 37.87%
52 | CCc1cc(CN(C)C(=O)c2cnc3c(c2)nc(N)n3CC)on1 | 6.85%
